Cav32 inh – inhibitors of human Cav3.2 T-type calcium channel | O95180 | Cav3.2-expressing cells, Fluo-4 calcium fluorescence FDSS; active compounds read low | B-score at 10 µM | actives 4% (n = 100,000);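 active = single-dose well whose peak fluorescence ratio is a statistical outlier from its plate by either plate-standardised score or position-corrected B-score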
CYP2C19 inhib – blocks human cytochrome P450 2C19. CYP2C19 Supersomes, luciferin-H EGE luminescence, 30 min. P33261. AID 778. actives 21% (n = 96,000). inhibition, % at 5 µM;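 active = CYP2C19 inhibition above a set limit at 5 µM in the primary screen, cut at about 50% in these data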;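 note: plate controls were negative control wells for no effect and 2.5 mM tranylcypromine positive control for full effect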
Target sequence (P33261 whole entry, looked up): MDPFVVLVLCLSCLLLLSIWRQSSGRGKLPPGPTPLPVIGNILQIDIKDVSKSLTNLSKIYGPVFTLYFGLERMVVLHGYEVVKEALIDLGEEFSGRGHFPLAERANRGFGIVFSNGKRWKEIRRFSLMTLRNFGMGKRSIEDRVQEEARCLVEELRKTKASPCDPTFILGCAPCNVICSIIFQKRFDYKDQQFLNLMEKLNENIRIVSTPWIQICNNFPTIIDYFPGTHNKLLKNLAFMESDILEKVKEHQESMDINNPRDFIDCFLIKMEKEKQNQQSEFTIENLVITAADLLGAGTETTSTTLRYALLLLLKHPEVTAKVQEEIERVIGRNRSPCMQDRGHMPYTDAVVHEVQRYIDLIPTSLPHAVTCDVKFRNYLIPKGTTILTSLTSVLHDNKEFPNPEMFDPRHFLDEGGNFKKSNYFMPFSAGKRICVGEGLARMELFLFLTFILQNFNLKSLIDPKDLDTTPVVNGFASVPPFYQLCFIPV
CYP2C19 act – cytochrome P450 2C19 (human) activation. recombinant CYP2C19, luciferin-H EGE luminescence; active compounds read high; 0 = fully inhibited enzyme, 1 = untreated enzyme. activation factor at 5 µM. 96,000 tested, under 10 active;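 active = activation factor of at least 2 at 5 µM in the primary screen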;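 note: 0 = wells with 2.5 mM tranylcypromine and 1 = vehicle-only wells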
CYP2C9 inh – inhibitors of human CYP2C9 | inhibition, % at 5 µM | P11712 | actives 20% (n = 96,000) | CYP2C9 Supersomes, luciferin-H conversion, luminescence;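 active = blocking of liver enzyme CYP2C9 beyond about 50% at 5 µM, limit read from the data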
CYP2C9 activ – CYP2C9 (human) activation; P11712; recombinant CYP2C9, luciferin-H conversion, luminescence; active compounds read high; factor 1 = untreated enzyme, 0 = blocked; activation factor at 5 µM; actives 1.4% (n = 96,000); AID 1024;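 active = activation factor of 2 or more for CYP2C9 at a 5 µM dose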;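 note: 0 = sulfaphenazole-blocked wells and 1 = vehicle-only wells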
The depositor's hits bear a star; · = no result shown. Rows were chosen to be rich in hits. Some 27% of all compounds tested hit in one or more screens of this group.

SMILES	Cav32 inh	CYP2C19 inhib	CYP2C19 act	CYP2C9 inh	CYP2C9 activ
COCCN(C(=O)Nc1ccccc1)c1ccccc1C	0.53	·	·	·	·
CCCCN(CC(=O)Nc1c(C)cccc1CC)C(=O)SCC	-3.8*	71*	0.3	49	0.5
CCn1c(=O)cc(SCC(=O)N2CCN(C3CCCCC3)CC2)c2ccccc21	1.7	65*	0.4	-143	2.4*
CCCCOc1ccc(S(=O)(=O)NCc2csc(C)n2)cc1	-2.5	41	0.6	30	0.7
CCOc1ccccc1Nc1nc(-c2sc(NC(=O)c3ccc([N+](=O)[O-])cc3)nc2C)cs1	-0.057	41	0.6	34	0.7
CCOC(=O)C1CCN(Cc2ccc(F)cc2F)CC1	0.95	37	0.6	22	0.8
CS(=O)(=O)N(Cc1ccccc1)c1ccc(C(=O)Nc2cccnc2)cc1	0.093	·	·	·	·
O=C(Nc1ccccc1)O/N=C(\c1ccccc1)c1ccccn1	-0.35	24	0.8	61*	0.4
O=C(c1ccc(Br)o1)N1CCN(c2ccc(F)cc2)CC1	-0.4	95*	0.1	24	0.8
CC1(C)CC(=O)c2c(noc2-c2ccccc2)C1	-0.31	46	0.5	13	0.9
CCOC(=O)N1CCN(C(=O)C(C)(C)Oc2ccc(Cl)cc2)CC1	-0.6	74*	0.3	84*	0.2
O=C(CSc1nnc(-c2ccncc2)n1Cc1ccco1)Nc1nccs1	-0.076	·	·	·	·
COC(=O)c1cn(CCOc2ccccc2OC)c2ccccc12	-3.5	·	·	·	·
CCS(=O)(=O)CCSc1nc(C)cc(C)n1	0.32	-10	1.1	6	0.9
O=C1c2ccccc2S(=O)(=O)N1CCOc1ccccc1	-0.33	98*	0	50	0.5
O=S(=O)(NC1CCCC1)c1ccc(S(=O)(=O)N2CCc3ccccc32)cc1	-1.6	·	·	·	·
Cc1nn(C(=O)c2cc3sccc3[nH]2)c(C)c1C	-0.35	-11	1.1	-6	1.1
CC(C)CC(=O)Nc1cccc(-c2nc3ccccc3o2)c1	-0.044	29	0.7	74*	0.3
Cc1cc(C)nc(N2CCCC(C(=O)Nc3ccc4nc(C)c(C)nc4c3)C2)n1 (configuration not stated)	-0.00074	5	0.9	-17	1.2
CCOc1ccccc1N(CC(=O)NC1CCCC1)C(=O)CCC(=O)Nc1cc(C)on1	0.64	83*	0.2	83*	0.2
O=C(NNC(=O)c1cc(-c2ccc(Cl)c(Cl)c2)nc2ccccc12)Nc1ccccc1	·	18	0.8	33	0.7
N#CC(c1ccccn1)(c1ncc(C(F)(F)F)cc1Cl)N1CCOCC1 (configuration not stated)	0.78	10	0.9	17	0.8
O=C(Cn1c(CN2CCCCC2)nc2ccccc2c1=O)NC1CCCCC1	0.23	·	·	·	·
Cc1ccc(S(=O)(=O)N2CCCCC2)cc1C(=O)Nc1ncn[nH]1	·	-2	1	-97	2*
O=c1c(-c2ccnn2-c2ccc(F)cc2)cnc2n1CCS2	0.95	79*	0.2	8	0.9
SMILES	Cav32 inh	CYP2C19 inhib	CYP2C19 act	CYP2C9 inh	CYP2C9 activ
O=C1C(C=NCCCn2ccnc2)=C(O)c2ccccc21	0.27	·	·	·	·
Cn1c(=O)[nH]c(=O)c2c1nc(N1CCCC1)n2CCSc1nc2ccccc2[nH]1	-0.09	-6	1.1	9	0.9
CCCCCc1cc(O)c2c(C)cc(=O)oc2c1	-0.11	70*	0.3	59*	0.4
O=C(c1ccco1)N1CCN(C(=O)C(c2ccccc2)c2ccccc2)CC1	-1.7	·	·	·	·
CC(=O)c1cccc(NC(=O)c2ccc(N(Cc3ccc(C)cc3)S(C)(=O)=O)cc2)c1	-0.16	85*	0.1	85*	0.1
O=C(NCCN1CCCCC1)Nc1ccc(F)c(Cl)c1	-0.13	0	1	-9	1.1
CC(C)[C@H](NC(=O)OC(C)(C)C)c1nnc(SCC(=O)Nc2ccc(Br)cc2)o1	-6.7*	49	0.5	70*	0.3
CC(C)Oc1ccc(C(=O)NCc2ccco2)cc1	-0.22	70*	0.3	12	0.9
COCc1cc(C)nc2sc(C(=O)N3CCN(c4ccccc4)CC3)c(N)c12	-1.1	80*	0.2	78*	0.2
O=C(C(NS(=O)(=O)c1cccs1)c1ccccc1)N1CCN(c2ccccc2)CC1 (configuration not stated)	-0.073	54*	0.5	28	0.7
